# Laboratory results from PubChem BioAssay (NCATS).
# Values joined by “and” are separate entries in the source; they are usually repeats but may differ in a detail not shown here. Equal entries are not always repeated. Unmarked numbers belong to inactive results. Records with an inconclusive call do not appear. The source holds several records for some structures; these can differ, active in one and inactive in another. Active and inactive are the calls of the source. Unless noted, calls come from the whole dose curve; as a rule, active = well fitted curve in the direction sought with a large enough effect; inconclusive = small, poorly fitted or top-dose-only effect, or another doubt; inactive = no such curve, though single readings can be large; an effect the other way counts as inactive or inconclusive.
# Experiments:
# [1] = Drug repurposing screens with cells derived from glioblastoma tumor samples (AID 1345199); conditions: GBM patient neurospheres viability, ATP luminescence, 48 h; note: nearly all actives have a fitted effect of over 40% in size; note: potency is the fitted concentration of half-maximal effect; for activity, negative = cell killing: % is set by controls: 0 for no effect and ±100 for the full control effect
# Method in brief: (§1)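 Primary testing used CD133+ neurospheres from four GBM patients, seven concentrations, 48 h exposure and ATP-based viability; confirmation added three slower-growing patient lines.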
# astro = control astrocytes; assay: as above; conditions: viability, ATP luminescence, 48 h; series mostly up to 45.9 µM
# Method in brief: as §1
# PA-1 = assay: Primary qHTS to identify gynecologic anti-cancer compounds using libraries of approved drugs and bioactive compounds (AID 1345084); conditions: Gynecologic cancer cell panel viability, ATPlite luminescence, 48 h; series mostly up to 57.5 µM; note: nearly all actives have a fitted effect of over 55% in size; note: potency is the fitted concentration of half-maximal effect
# Method in brief: (§2)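 Cell viability after 48 h drug treatment, ATPlite luminescence readout; five doses.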
# Tov-21-G = assay: as above; conditions: Gynecologic cancer cell panel viability, ATPlite luminescence, 48 h; series mostly up to 57.5 µM
# Method in brief: as §2
# Tov112D = assay: as above; conditions: Gynecologic cancer cell panel viability, ATPlite luminescence, 48 h; series mostly up to 57.5 µM
# Method in brief: as §2
# [2] = biological target: Nuclear receptor subfamily 1 group I member 2 (Rattus norvegicus) (UniProt Q9R1A7); assay: qHTS assay for small molecule activators of the rat pregnane X receptor (rPXR) signaling pathway (AID 651751; call rule not given here; note: 0% is about no effect); conditions: rPXR reporter cells, luciferase (One-Glo), 24 h
# Chain of Nuclear receptor subfamily 1 group I member 2 (Rattus norvegicus) (Q9R1A7 whole entry, looked up): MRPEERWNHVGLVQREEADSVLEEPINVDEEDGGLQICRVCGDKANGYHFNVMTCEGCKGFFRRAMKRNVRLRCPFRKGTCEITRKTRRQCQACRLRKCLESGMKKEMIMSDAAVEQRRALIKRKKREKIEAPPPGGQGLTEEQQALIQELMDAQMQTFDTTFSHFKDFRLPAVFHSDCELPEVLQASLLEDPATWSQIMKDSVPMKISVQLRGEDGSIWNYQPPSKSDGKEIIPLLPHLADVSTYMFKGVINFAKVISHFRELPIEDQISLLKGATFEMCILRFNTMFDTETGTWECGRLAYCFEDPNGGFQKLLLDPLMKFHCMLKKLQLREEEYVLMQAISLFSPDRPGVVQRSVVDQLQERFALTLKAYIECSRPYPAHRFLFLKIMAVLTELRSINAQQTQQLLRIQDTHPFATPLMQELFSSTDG
# [3] = qHTS assay for small molecule activators of the human pregnane X receptor (PXR) signaling pathway (AID 720659; call rule not given here; note: 0% is about no effect)
# SKOV3 = assay: Primary qHTS to identify gynecologic anti-cancer compounds using libraries of approved drugs and bioactive compounds (AID 1345084); conditions: Gynecologic cancer cell panel viability, ATPlite luminescence, 48 h; series mostly up to 57.5 µM; note: nearly all actives have a fitted effect of over 55% in size; note: potency is the fitted concentration of half-maximal effect
# Method in brief: as §2
# [4] = at 45.9 µM (top of the series), tumour line B
# [5] = at 45.9 µM (top of the series), tumour line D
# [6] = at 46 µM (top of the series), tumour line A
# [7] = at 91.6 µM (top of the series), tumour line B
structure (smiles),measurement,setting,value
CC(C)C[C@H](CN)CC(=O)O,"activity, negative = cell killing",[1]; [4],2.42%
same,"activity, negative = cell killing",[1]; [5],-14.3%
same,"activity, negative = cell killing",[1]; [6],-19.6%
same,Potency,astro,inactive
Oc1ccc(Cl)cc1,Potency,PA-1,inactive
same,Potency,Tov-21-G,inactive
same,Potency,Tov112D,inactive
same,"activity, negative = cell killing",[1]; [4],-7.37%
same,"activity, negative = cell killing",[1]; [5],-24.9%
same,"activity, negative = cell killing",[1]; [6],-26.5%
same,max response,[2],5.25%
same,outcome,[3],inactive
COC1CC(=C(c2cccs2)c2cccs2)C[N+](C)(C)C1 (configuration not stated),outcome,SKOV3,inactive
same,Potency,Tov-21-G,inactive
same,Potency,Tov112D,inactive
CCCN(CCC)C(=O)Cc1c(-c2ccc(Cl)cc2)nc2ccc(Cl)cn12,outcome,SKOV3,inactive
same,Potency,Tov-21-G,inactive
same,Potency,Tov112D,inactive
same,"activity, negative = cell killing",[1]; [4],-4.08%
same,Potency,[1]; tumour line A,10 µM (active)
same,Potency,astro,inactive
COC(=O)C(c1ccccc1)C1CCCCN1 (configuration not stated),"activity, negative = cell killing",[1]; [4],-10.4%
same,"activity, negative = cell killing",[1]; [5],3.11%
same,"activity, negative = cell killing",[1]; [6],-16.7%
same,Potency,astro,inactive
same,max response,[2],1.26% and 1.36%
same,outcome,[3],inactive
CCN(CCO)CCn1c(Cc2ccccc2)nc2c1c(=O)n(C)c(=O)n2C,Potency,PA-1,inactive
same,Potency,Tov-21-G,inactive
same,Potency,Tov112D,inactive
same,"activity, negative = cell killing",[1]; [4],-6.5%
same,"activity, negative = cell killing",[1]; [5],-3.15%
same,Potency,astro,inactive
Cc1nnc2n1-c1ccc(Cl)cc1C(c1ccccc1)=NC2,"activity, negative = cell killing",[1]; [5],7.45%
C[C@](O)(CS(=O)(=O)c1ccc(F)cc1)C(=O)Nc1ccc(C#N)c(C(F)(F)F)c1,"activity, negative = cell killing",[1]; [4],-21.4%
same,Potency,[1]; tumour line A,12.6 µM (active)
C[C@]12CCC(=O)C=C1CC[C@@H]1[C@@H]2CC[C@]2(C)C(=O)CC[C@@H]12,outcome,SKOV3,inactive
same,Potency,Tov-21-G,inactive
same,Potency,Tov112D,inactive
same,"activity, negative = cell killing",[1]; [4],-22.1%
same,Potency,[1]; tumour line A,10 µM (active)
same,Potency,astro,inactive
same,max response,[2],5.29% and 4.66%
Clc1ccc2c(c1)C(c1ccccc1)=NCc1nncn1-2,"activity, negative = cell killing",[1]; [4],-7.06%
same,"activity, negative = cell killing",[1]; [5],3.75%
same,Potency,astro,inactive
CCN(CC)C(=O)[C@@H]1C=C2c3cccc4[nH]cc(c34)C[C@H]2N(C)C1,Potency,Tov-21-G,inactive
same,Potency,Tov112D,inactive
same,"activity, negative = cell killing",[1]; [4],-17.8%
same,"activity, negative = cell killing","[1]; at 194 µM (top of the series), tumour line B",-16.6%
COc1cccc2c1C(=O)c1c(O)c3c(c(O)c1C2=O)C[C@@](O)(C(=O)CO)CC3OC1CC(N2CCOC(OC)C2)C(O)C(C)O1 (some centres not stated),Potency,Tov-21-G,0.1 µM (active)
same,Potency,Tov112D,0.1 µM (active)
C[C@]12CCC(=O)C=C1CC[C@@H]1[C@H]3CC[C@](C)(O)[C@@]3(C)CC[C@@H]12,Potency,Tov-21-G,inactive
same,"activity, negative = cell killing",[1]; [7],-15.6%
same,Potency,[1]; tumour line A,39.8 µM (active)
same,Potency,astro,inactive
CN1C(=O)CC(=O)N(c2ccccc2)c2cc(Cl)ccc21,"activity, negative = cell killing",[1]; [4],-10.8%
same,"activity, negative = cell killing",[1]; [5],-2.22%
same,"activity, negative = cell killing",[1]; [6],-21.5%
COc1ccc2c(c1OC)C(=O)O[C@H]2[C@@H]1c2cc3c(cc2CCN1C)OCO3,Potency,PA-1,inactive
same,Potency,Tov-21-G,inactive
same,Potency,Tov112D,inactive
same,"activity, negative = cell killing",[1]; [4],0.565%
same,"activity, negative = cell killing",[1]; [5],-4.13%
same,Potency,astro,inactive
O=C(O)/C=C\C(=O)O,"activity, negative = cell killing",[1]; [4],0.272%
same,"activity, negative = cell killing",[1]; [5],-6.85%
same,"activity, negative = cell killing",[1]; [6],-28.3%
same,"activity, negative = cell killing","[1]; at 46.1 µM (top of the series), tumour line C",3.02%
same,Potency,astro,inactive
CN1C[C@H](C(=O)N[C@]2(C)O[C@@]3(O)[C@@H]4CCCN4C(=O)[C@H](Cc4ccccc4)N3C2=O)C=C2c3cccc4[nH]cc(c34)C[C@H]21,"activity, negative = cell killing",[1]; [4],-13.4%
same,Potency,[1]; tumour line A,14.1 µM (active)
same,Potency,astro,inactive
same,max response,[2],10% and -0.133%
CCCCCN(C)CCC(O)(P(=O)(O)O)P(=O)(O)O,"activity, negative = cell killing",[1]; [4],-6.41%
same,"activity, negative = cell killing",[1]; [5],-6.48%
same,"activity, negative = cell killing",[1]; [6],-14.8%
same,Potency,astro,inactive
CC(C)=CC1C(C(=O)OCN2C(=O)C3=C(CCCC3)C2=O)C1(C)C (configuration not stated),Potency,PA-1,inactive
same,Potency,Tov-21-G,inactive
same,Potency,Tov112D,inactive
same,"activity, negative = cell killing",[1]; [4],-18.8%
same,"activity, negative = cell killing",[1]; [5],-12.7%
same,Potency,astro,inactive
CC(C)[C@H]1C(=O)N2CCC[C@H]2[C@]2(O)O[C@](NC(=O)[C@@H]3C[C@@H]4c5cccc6[nH]cc(c56)C[C@H]4N(C)C3)(C(C)C)C(=O)N12,"activity, negative = cell killing",[1]; [4],-21%
same,Potency,[1]; tumour line A,7.08 µM (active)
Nc1ccccc1C(=O)O,Potency,PA-1,inactive
same,Potency,Tov-21-G,inactive
same,Potency,Tov112D,inactive
same,"activity, negative = cell killing",[1]; [4],2.36%
same,"activity, negative = cell killing",[1]; [5],-8.9%
same,"activity, negative = cell killing",[1]; [6],-2.87%
same,Potency,astro,inactive
same,max response,[2],-1.41%
same,outcome,[3],inactive
CN1C(=O)C(O)N=C(c2ccccc2)c2cc(Cl)ccc21 (configuration not stated),"activity, negative = cell killing",[1]; [4],2.89%
same,"activity, negative = cell killing",[1]; [5],-6.26%
same,"activity, negative = cell killing",[1]; [6],-24.3%
O=C1Nc2ccc(Cl)cc2C(c2ccccc2)=NC1O (configuration not stated),"activity, negative = cell killing",[1]; [4],-7.13%
same,"activity, negative = cell killing",[1]; [5],-25.5%
same,"activity, negative = cell killing",[1]; [7],-11.1%
same,"activity, negative = cell killing","[1]; at 91.6 µM (top of the series), tumour line D",-11.5%
same,Potency,[1]; tumour line A,39.8 µM (active)
same,Potency,astro,inactive
Cc1nnc2n1-c1ccc(Cl)cc1C(c1ccccc1Cl)=NC2,"activity, negative = cell killing",[1]; [4],-10.7%
same,"activity, negative = cell killing",[1]; [5],-8.42%
same,"activity, negative = cell killing",[1]; [6],-36.4%
same,Potency,astro,inactive
C[C@]1(O)CC[C@H]2[C@@H]3CCC4=CC(=O)CC[C@]4(C)[C@@]3(F)[C@@H](O)C[C@@]21C,"activity, negative = cell killing",[1]; [4],-7.52%
same,"activity, negative = cell killing",[1]; [5],-21.3%
same,Potency,[1]; tumour line A,35.5 µM (active)
same,Potency,astro,inactive
O=P1(N(CCCl)CCCl)NCCCO1 (configuration not stated),Potency,PA-1,inactive
same,Potency,Tov-21-G,inactive
same,Potency,Tov112D,inactive
same,"activity, negative = cell killing",[1]; [4],-0.921%
same,"activity, negative = cell killing",[1]; [5],1.42%
same,Potency,astro,inactive
same,max response,[2],6.19% and -0.989%
same,outcome,[3],inactive
O=C1Nc2ccc(Cl)cc2C(c2ccccc2Cl)=NC1O (configuration not stated),"activity, negative = cell killing",[1]; [4],0.661%
same,"activity, negative = cell killing",[1]; [5],-9.55%
same,"activity, negative = cell killing",[1]; [6],-25.3%
same,Potency,astro,inactive
CCCC(C)(COC(N)=O)COC(N)=O,"activity, negative = cell killing",[1]; [4],0.449%
same,"activity, negative = cell killing",[1]; [5],-14.8%
same,"activity, negative = cell killing",[1]; [6],-19.1%
same,Potency,astro,inactive
same,max response,[2],3.06% and 3.91%
COc1ccc2c(c1)C13CCCC[C@@H]1C(C2)N(C)CC3 (some centres not stated),"activity, negative = cell killing",[1]; [4],-6.27%
same,"activity, negative = cell killing",[1]; [5],-5.01%
same,Potency,[1]; tumour line A,35.5 µM (active)
same,Potency,astro,inactive
C[C@]12CC[C@@H]3c4ccc(OC(=O)N(CCCl)CCCl)cc4CC[C@H]3[C@@H]1CC[C@@H]2O,"activity, negative = cell killing",[1]; [4],-7.93%
same,"activity, negative = cell killing",[1]; [5],-5.83%
same,"activity, negative = cell killing",[1]; [6],-29.8%
COc1cc(CC(C)N)cc(OC)c1OC (configuration not stated),Potency,PA-1,2.51 µM (active)
same,Potency,Tov-21-G,0.708 µM (active)
same,"activity, negative = cell killing","[1]; at 108 µM (top of the series), tumour line B",-12%
same,"activity, negative = cell killing","[1]; at 108 µM (top of the series), tumour line D",-16.2%
COP(=S)(OC)Oc1ccc(SC)c(C)c1,outcome,SKOV3,inactive
same,Potency,Tov-21-G,inactive
same,Potency,Tov112D,inactive
same,"activity, negative = cell killing",[1]; [4],-12.6%
same,"activity, negative = cell killing",[1]; [5],-10.9%
same,"activity, negative = cell killing",[1]; [6],-25.3%
same,max response,[2],-3.65% and 2.94%
same,outcome,[3],inactive
Nc1ccc([As](=O)(O)O)cc1,Potency,PA-1,inactive
same,Potency,Tov-21-G,inactive
same,Potency,Tov112D,inactive
same,"activity, negative = cell killing",[1]; [4],-5.35%
same,"activity, negative = cell killing",[1]; [5],-5.12%
same,"activity, negative = cell killing",[1]; [6],-21.8%
same,Potency,astro,inactive
same,max response,[2],3.51%
same,outcome,[3],inactive
